Source: PubChem BioAssay AID651821 (The Scripps Research Institute Molecular Screening Center, 2012)
Hit rate of the full screen: of about 370,000 compounds, about 4,700 (1.3%) were called active.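 How the source made its calls: active means inhibition above the plate cutoff, the mean of all test compounds on that plate plus 3 SD (cut at about 35% in these data); inactive means the rest.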 What follows is part of a selection rich in actives, with near analogues and random picks from the rest.

experiment: small molecules binding CAG repeat RNA – biochemical, fluorescence, primary screen (AID 651821); settings: r(CAG) RNA repeat, TO-PRO-1 dye displacement fluorescence; at 3 µM; hits give high values;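 further: 0% = DMSO alone and 100% = 100 µM mitoxantrone as full dye displacement; higher means more dye released from RNA so lower well fluorescence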

Row | Compound | inhibition
1 | COc1ccnc(C(=O)N2CCC(Oc3cccnc3)CC2)c1 | 2.96% (inactive)
2 | CC1CCN(C(=O)c2ccccc2NC(=O)Cc2ccccc2)CC1 | -6.63% (inactive)
3 | CCOC(=O)[C@]12CCCCC/C=C\1N(Cc1ccc(OC)cc1)C(=O)[C@H]2CC(=O)N1CCOCC1 | 4.38% (inactive)
4 | COc1ccc(C(N)c2csc(NC(=O)Nc3cccc(C(F)(F)F)c3)n2)cc1 (configuration not stated) | 49.1% (active)
5 | CN1C(=O)C2CC(O)C(SC3CC4C(=O)N(C)C(=O)C4CC3O)CC2C1=O (configuration not stated) | 1.65% (inactive)
6 | CCOC(=O)c1c(C)nn(-c2ncccc2NC(=O)CCC(=O)O)c1C | 3.15% (inactive)
7 | O=C(CSc1nnc(COc2ccccc2)n1Cc1ccco1)c1ccc2ccccc2c1 | 10.1% (inactive)
8 | O=C1Nc2cc(C(=O)N3CCN(c4ccc(F)cc4)CC3)ccc2NC1CSCc1cccc(F)c1 (configuration not stated) | 14.7% (inactive)
9 | CCCCC[C@@H]1C=C(C(=O)OCC)[C@H](c2ccccc2)N1S(=O)(=O)c1ccc(C)cc1 | 5.36% (inactive)
10 | COC(=O)c1c(-c2ccc(OC)cc2)c2c(c3c4ccccc4n(S(=O)(=O)c4ccc(C)cc4)c13)C(=O)N(C)C2 | 14.9% (inactive)
11 | O=C(COc1ccccc1)Nc1nonc1NC(=O)COc1ccccc1 | 8.22% (inactive)
12 | C=CC1=C(C(=O)O)N2C(=O)[C@@H](NC(=O)/C(=N/OCC(=O)O)c3csc(N)n3)[C@H]2SC1 | 50.2% (active)
13 | CC(CCN1CCC(C(O)(c2ccccc2)c2ccccc2)CC1)Oc1ccc(Cl)cc1 (configuration not stated) | 1.34% (inactive)
14 | COc1ccc(S[C@]2(C(=O)N(C)C)CC(=O)N(c3ccc(OC)cc3)[C@@H]2c2ccc(OC)cc2)cc1 | 2.57% (inactive)
15 | COc1cccc(-c2coc3cc4oc(=O)c(CC(=O)O)c(C)c4cc23)c1 | 46.5% (active)
16 | CCOC(=O)[C@]12CCCCC/C=C\1N(Cc1ccc(OC)cc1)C(=O)[C@H]2CC(=O)NCCCN1CCCC1=O | 0.52% (inactive)
17 | O=C(Nc1ccc(S(=O)(=O)Nc2nccs2)cc1)c1cccc(S(=O)(=O)N2CCOCC2)c1 | 34.7% (active)
18 | CCN(CC(=O)Nc1ccccc1C(F)(F)F)C(=O)C1CCN(C(=O)Nc2ccccc2)CC1 | -1.69% (inactive)
19 | COc1cc(/C=C2/C(=O)NN(c3cccc(Cl)c3)C2=O)cc(Br)c1O | 64% (active)
20 | Cc1ccc(S(=O)(=O)N(C)C)cc1NC(=O)/C=C/c1cccs1 | 0.22% (inactive)
21 | COC(=O)C1CN(Cc2cn(Cc3ccc(F)cc3)nn2)CCS(=O)(=O)N1Cc1ccc(Cl)cc1 (configuration not stated) | -1.1% (inactive)
22 | CCOC(=O)N1CCN(C(=O)C[C@H]2C[C@@]3(C(=O)OC)C(=C[C@H](C(C)(C)C)O[C@@H]3C)N(Cc3ccc(Cl)cc3Cl)C2=O)CC1 | 7.87% (inactive)
23 | COc1ccc(Cl)cc1C=CC=Nc1ccc(S(N)(=O)=O)cc1 | 14.6% (inactive)
24 | COC(=O)C1CN(CCc2ccccc2)CCS(=O)(=O)N1Cc1cccc(Cl)c1 (configuration not stated) | 1.15% (inactive)
25 | O=C(c1ccc2c(c1)OCO2)N1CCNc2ccccc2C1 | 2.38% (inactive)
26 | COC(=O)[C@]12C[C@H](CC(=O)NCc3ccccc3)C(=O)N(Cc3ccccc3)C1=C[C@H](COCc1ccccc1)O[C@@H]2C | 8.61% (inactive)

Row | Compound | inhibition
27 | COC(=O)C12C=C3CC(c4ccccc4)=C3C(=O)N1Cc1[nH]c3ccccc3c1C2 (configuration not stated) | 7.34% (inactive)
28 | O=C(NC1CCCCN(Cc2ccc(Cl)cc2)C1=O)c1ccc(Br)cc1 (configuration not stated) | 2.36% (inactive)
29 | C=C(C)C#CC(Cc1ccccc1)NCC1CC1 (configuration not stated) | 0.83% (inactive)
30 | CC(C)CNC(=O)OCc1cn(Cc2ccc(F)cc2)nn1 | 0.38% (inactive)
31 | CCOC(=O)N1C(=O)C[C@](Sc2ccc(C)cc2)(C(=O)OC)[C@H]1c1ccccc1 | -2.71% (inactive)
32 | Fc1ccc2cnc(-c3ccccc3)cc2c1 | 2% (inactive)
33 | O=C(COc1ccc([N+](=O)[O-])cc1)Nc1cccc(C(=O)Nc2ccccc2C(=O)O)c1 | 77.5% (active)
34 | CCCN1C(=O)c2[nH]nc(-c3ccccc3)c2C1c1ccccc1 (configuration not stated) | 0.38% (inactive)
35 | COC(=O)C1=C(C)N(Cc2cccc(C(F)(F)F)c2)C(=NCc2ccccc2)NC1c1ccccc1C(F)(F)F (configuration not stated) | 4.41% (inactive)
36 | N#CCC[C@H]1CC[C@]2(CCCN(Cc3ccc(Cl)cc3)C2)O1 | 1.52% (inactive)
37 | CC(C)(C)c1ccc(S(=O)(=O)NC(=O)C2(C)CCN2C(=O)CC2CC2)cc1 (configuration not stated) | 5.41% (inactive)
38 | CCOC(=O)/C=C/c1ccccc1O | 0.7% (inactive)
39 | COC(=O)Cc1nnn2c1[C@H](C)[C@@H](OC)c1cc(Br)ccc1-2 | -0.28% (inactive)
40 | Cc1ccccc1CS(=O)(=O)Cc1ccc(C(=O)Nc2ccc(Cl)cc2)o1 | 6.61% (inactive)
41 | O=C(CCc1ccccc1Cl)Nc1ccc(S(=O)(=O)Nc2nccs2)cc1 | 44% (active)
42 | O=C(O)c1ccc2c(c1)C(=O)N(c1ccc(/C=C/C(=O)c3ccccc3)cc1)C2=O | 46.3% (active)
43 | NC(c1csc(NC(=O)Nc2ccccc2Oc2ccccc2)n1)c1ccccc1Cl (configuration not stated) | 14% (inactive)
44 | OC(c1ccccc1)c1nc(/C=C/c2ccc(C(F)(F)F)cc2)cs1 (configuration not stated) | 3.22% (inactive)
45 | COc1ccc(OC)c(S(=O)(=O)Nc2ccccc2F)c1 | -3.01% (inactive)
46 | COc1ccc(CNS(=O)(=O)c2cc(Br)ccc2Br)cc1 | 2.67% (inactive)
47 | CCCCCCC(=O)Nc1nc(C)c(-c2csc(Nc3cccc(OC)c3)n2)s1 | 28.5% (inactive)
48 | COc1ccc(CN2C(=O)N3Cc4cc(OC)ccc4C3CS2(=O)=O)cc1 (configuration not stated) | 1.88% (inactive)
49 | COc1cc(C2CC(=O)N3CN(Cc4ccccc4)CSC3=C2C#N)ccc1OCc1ccccc1 (configuration not stated) | 51.3% (active)
50 | COc1cc(C(=O)NCC(c2ccco2)N2CCCC2)ccc1OCc1ccccc1 (configuration not stated) | 3.03% (inactive)
51 | COCc1c(C(=O)N/N=C(\C)c2ccncc2)nnn1-c1nonc1N | -1.16% (inactive)
52 | CCOC(=O)C1=CC[C@@H](c2ccccc2)N(S(=O)(=O)c2ccc(C)cc2)[C@H]1c1cccc(OC)c1 | 7.08% (inactive)
